Results published in the antibiotic and cytotoxicity screens of Wong et al. (2023).
The campaign covered roughly 39,000 compounds. About 1,500 (3.8%) were called active. The sample as a whole holds a higher share of actives than the screen did.

test system: HSkMC (human skeletal muscle cells); assay: cytotoxicity call (relative viability < 0.9); conditions: 10 µM

Structure (SMILES) | cytotoxicity call
C[C@H](CO)N1C[C@H](C)[C@@H](CN(C)Cc2ccc(Oc3ccccc3)cc2)Oc2cc(-c3ccncc3)ccc2S1(=O)=O | inactive
N#Cc1ccc(-c2cccs2)nc1 | inactive
C[C@H](CO)N1C[C@H](C)[C@@H](CN(C)S(=O)(=O)c2ccc(Cl)cc2)Oc2ccc(NC(=O)Cn3cnnn3)cc2CC1=O | inactive
C[C@@H]1CN([C@@H](C)CO)C(=O)Cc2cc(NC(=O)CCN3CCOCC3)ccc2O[C@H]1CN(C)Cc1ccccc1 | inactive
C[C@@H]1CN([C@@H](C)CO)C(=O)c2cc(-c3cccnc3)cnc2O[C@@H]1CN(C)Cc1ccc(-c2ccccc2)cc1 | inactive
COc1ccc(S(=O)(=O)Nc2ccc3c(c2)C(=O)N([C@H](C)CO)C[C@H](C)[C@@H](CN(C)C(=O)NC(C)C)O3)cc1 | inactive
C[C@@H]1CCCCO[C@@H](CN(C)C(=O)NC2CCCCC2)[C@H](C)CN([C@H](C)CO)C(=O)c2cc(NC(=O)Cc3ccccc3)ccc2O1 | inactive
C[C@@H]1CCCCO[C@H](CN(C)CC2CC2)[C@@H](C)CN([C@H](C)CO)C(=O)c2cc(NS(=O)(=O)c3ccc(Cl)cc3)ccc2O1 | inactive
Cn1nc(CN2CCCC2=O)c2c1CN(C(=O)CO)C2 | inactive
CN1C(=O)c2cc(NC(=O)c3ccc(C(F)(F)F)cc3)ccc2OC[C@@H]2O[C@@H](CC(=O)NC3Cc4ccccc4C3)CC[C@H]21 | active
C[C@@H]1CN([C@H](C)CO)C(=O)c2cccc(NC(=O)Nc3cccc4ccccc34)c2O[C@H]1CN(C)C(=O)Nc1ccccc1 | inactive
COc1ccc(CN(C)C[C@H]2Oc3ccc(NC(=O)Nc4ccc(C(F)(F)F)cc4)cc3CC(=O)N([C@@H](C)CO)C[C@@H]2C)cc1 | inactive
C[C@H](CO)N1C[C@H](C)[C@@H](CN(C)C(=O)Nc2ccccc2F)Oc2ncc(Br)cc2C1=O | inactive
Nc1cccc(-n2cc(CCC(=O)NO)nn2)c1 | inactive
C[C@@H]1CCCCO[C@H](CN(C)CC2CCCCC2)[C@H](C)CN([C@@H](C)CO)C(=O)c2cc(NC(=O)Nc3cccc4ccccc34)ccc2O1 | active
C[C@H](CO)N1C[C@H](C)[C@H](CN(C)Cc2ccc(C(F)(F)F)cc2)OCCCC[C@H](C)Oc2ccc(NS(=O)(=O)c3ccccc3)cc2C1=O | inactive
COC(=O)C1CCN(S(=O)(=O)c2c(C)n(C)c(=O)n(C)c2=O)CC1 | inactive
Cc1ccc(-c2ccc3c(c2)O[C@@H](CN(C)C(=O)Nc2ccc(C(F)(F)F)cc2)[C@@H](C)CN([C@@H](C)CO)S3(=O)=O)cc1 | inactive
COc1ccc(S(=O)(=O)N(C)C[C@H]2Oc3ccc(NC(=O)CCN4CCOCC4)cc3C(=O)N([C@H](C)CO)C[C@H]2C)cc1 | inactive
COCC#Cc1ccc2c(c1)O[C@H](CN(C)S(=O)(=O)c1ccc(F)cc1)[C@@H](C)CN([C@H](C)CO)S2(=O)=O | inactive

Structure (SMILES) | cytotoxicity call
CC=C(C)C(=O)OC1C(OC(C)=O)C2(CO)C(O)CC3(C)C(=CCC4C5(C)CCC(OC6OC(C(=O)O)C(OC7OC(CO)C(O)C(O)C7O)C(O)C6OC6OC(CO)C(O)C(O)C6O)C(C)(CO)C5CCC43C)C2CC1(C)C (centres undefined) | active
COc1ccc(NC(=O)N(C)C[C@@H]2OCCCC[C@H](C)Oc3ccc(NC(=O)Nc4ccc(C(F)(F)F)cc4)cc3C(=O)N([C@H](C)CO)C[C@@H]2C)cc1 | inactive
O=C(C[C@H]1C[C@@H]2c3cc(NC(=O)Nc4ccc(C(F)(F)F)cc4)ccc3O[C@@H]2[C@H](CO)O1)NCc1cc(F)ccc1F | inactive
C[C@@H]1CCCCO[C@H](CN(C)C(=O)Nc2ccc(F)cc2)[C@H](C)CN([C@@H](C)CO)C(=O)c2cc(NS(=O)(=O)c3ccccc3)ccc2O1 | inactive
CC(C)NC(=O)N(C)C[C@@H]1Oc2ccc(NC(=O)C3CCCCC3)cc2C(=O)N([C@@H](C)CO)C[C@H]1C | inactive
C[C@H](CO)N1C[C@H](C)[C@H](CN(C)Cc2ccc(C(F)(F)F)cc2)OCCCC[C@H](C)Oc2ccc(NC(=O)NC3CCCCC3)cc2C1=O | inactive
C[C@@H]1CCCCO[C@@H](CN(C)Cc2ccc(Cl)c(Cl)c2)[C@@H](C)CN([C@@H](C)CO)C(=O)c2cc(NS(=O)(=O)c3ccc(F)cc3)ccc2O1 | inactive
CS(=O)(=O)Nc1ccc2c(c1)[C@H]1C[C@H](CC(=O)NCc3ccc(-c4ccccc4)cc3)O[C@H](CO)[C@H]1O2 | inactive
COC[C@H]1CNN1C(=O)Nc1c(C)noc1C | inactive
COc1ccc(S(=O)(=O)Nc2ccc3c(c2)C(=O)N([C@H](C)CO)C[C@H](C)[C@H](CN(C)S(=O)(=O)c2ccc(Cl)cc2)OCCCC[C@H](C)O3)cc1 | inactive
C[C@@H]1CCCCO[C@@H](CN(C)C(=O)Nc2ccccc2)[C@H](C)CN([C@H](C)CO)C(=O)c2cc(NC(=O)Cc3ccccc3)ccc2O1 | inactive
C[C@H](CO)N1C[C@H](C)[C@@H](CN(C)C(=O)Nc2cccc3ccccc23)Oc2ccc(NC(=O)Nc3ccccc3)cc2CC1=O | active
COc1ccc(NC(=O)Nc2ccc3c(c2)CC(=O)N([C@@H](C)CO)C[C@@H](C)[C@H](CN(C)Cc2ccc(Oc4ccccc4)cc2)O3)cc1 | active
COc1cccc(S(=O)(=O)N[C@@H]2C=C[C@@H](CC(=O)NC3CCC3)O[C@H]2CO)c1 | inactive
C[C@H]1CN([C@@H](C)CO)C(=O)Cc2cc(NC(=O)Nc3ccc(F)cc3)ccc2O[C@@H]1CN(C)Cc1ccc(Cl)c(Cl)c1 | active
CCN(CC)CCOc1ccc2c(c1)C(=O)c1cc(OCCN(CC)CC)ccc1-2 | inactive
O=C(O)C1(c2cccs2)CCCC1 | inactive
Nc1ncnc(Cl)c1N | inactive
C[C@@H]1CN([C@H](C)CO)C(=O)Cc2cc(NC(=O)Nc3ccc4c(c3)OCO4)ccc2O[C@H]1CN(C)Cc1ccc(Cl)c(Cl)c1 | inactive
Nc1ncnc2c1ncn2C1OC(CO)C(O)C1O (centres undefined) | inactive

Structure (SMILES) | cytotoxicity call
COC1=C(OC)C(=O)C(C/C=C(\C)CC/C=C(\C)CC/C=C(\C)CC/C=C(\C)CC/C=C(\C)CC/C=C(\C)CC/C=C(\C)CC/C=C(\C)CC/C=C(\C)CCC=C(C)C)=C(C)C1=O | inactive
COc1ccc(CN(C)C[C@H]2OCCCC[C@@H](C)Oc3ccc(NC(=O)Nc4ccccc4)cc3C(=O)N([C@H](C)CO)C[C@H]2C)cc1 | active
C[C@H](CO)N1C[C@H](C)[C@@H](CN(C)Cc2ccc(Cl)c(Cl)c2)Oc2ccc(NS(=O)(=O)c3ccc(Cl)cc3)cc2CC1=O | inactive
C[C@@H]1CN([C@H](C)CO)C(=O)Cc2cc(NC(=O)Nc3cccc4ccccc34)ccc2O[C@H]1CN(C)CC1CCCCC1 | inactive
C[C@@H]1O[C@@H](O[C@H]2[C@H](O)[C@@H](O)[C@H](OC(=O)[C@]34CCC(C)(C)C[C@H]3C3=CC[C@H]5[C@@]6(C)CC[C@H](O[C@@H]7O[C@H](C(=O)O)[C@@H](O)[C@H](O)[C@H]7O)C(C)(C)[C@@H]6CC[C@@]5(C)[C@]3(C)CC4)O[C@@H]2CO)[C@H](O)[C@H](O)[C@H]1O | inactive
Nc1nonc1/C(=N/O)N1CCCCC1 | inactive
CC1COC2=C1C(=O)C(=O)c1c2ccc2c1CCCC2(C)C (centres undefined) | active
C[C@@H]1CN([C@@H](C)CO)C(=O)c2cccc(NC(=O)Nc3ccc(C(F)(F)F)cc3)c2O[C@@H]1CN(C)C(=O)Nc1ccc(C(F)(F)F)cc1 | active
C[C@@H]1CN([C@@H](C)CO)C(=O)c2cc(NC(=O)Nc3ccccc3)ccc2O[C@@H](C)CCCCO[C@H]1CN(C)S(=O)(=O)c1cccs1 | inactive
Cc1nc2ccccc2n1Cc1ccc(Cl)cc1 | inactive
C[C@H]1CN([C@@H](C)CO)C(=O)c2cc(NC(=O)Nc3ccc(C(F)(F)F)cc3)ccc2O[C@@H]1CN(C)Cc1ccc(Oc2ccccc2)cc1 | inactive
C[C@H](CO)N1C[C@H](C)[C@H](CN(C)C(=O)c2ccc(N3CCN(C)CC3)cc2)OCc2cn(nn2)CCCC1=O | inactive
Nc1ccc2cc3ccc(N)cc3nc2c1.O=S(=O)(O)O | active
CCC1(O)C(=O)OCc2c1cc1n(c2=O)Cc2cc3cc(O)ccc3nc2-1 (centres undefined) | inactive
COc1ccc(NC(=O)N(C)C[C@H]2OCCCC[C@H](C)Oc3ccc(NC(=O)C4CCCCC4)cc3C(=O)N([C@@H](C)CO)C[C@H]2C)cc1 | inactive
Cc1noc(C)c1S(=O)(=O)Nc1ccc2c(c1)CC(=O)N([C@H](C)CO)C[C@H](C)[C@H](CN(C)Cc1ccc3c(c1)OCO3)O2 | inactive
Nc1ccc(S(N)(=O)=O)cc1 | inactive
COc1ccc(CN(C)C[C@@H]2OCCCC[C@@H](C)Oc3ccc(NC(=O)c4ccccc4)cc3C(=O)N([C@@H](C)CO)C[C@@H]2C)cc1 | inactive
C[C@@H]1CN([C@@H](C)CO)C(=O)Cc2cc(NS(C)(=O)=O)ccc2O[C@H]1CN(C)S(=O)(=O)c1ccc(F)cc1 | inactive
